Measurements as given in PubChem BioAssay (NCI).
Compounds without any hit were thinned out: in the full panel of roughly 83,000, 20% have a hit.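 How to read the values: 0–100, growth inhibition (40 = 60% inhibited); 0, no net growth; -100 to 0, cell death (-40 = 40% of starting cells died; -100 = all dead).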 The source made the active and inactive calls. The calls were made as follows: active = growth percent below 10; inactive = the rest.

Key:
Test in all cases: NCI-60 one-dose screen, 48 h (100 = growth as untreated, 0 = no growth, -100 = all killed)
Conditions in all cases: 10 µM
[1] = tested on: NCI-H23 lung
[2] = tested on: NCI-H226 lung
[3] = tested on: NCI-H322M lung
[4] = tested on: HOP-62 NSCLC
[5] = tested on: NCI-H460 lung
[6] = tested on: NCI-H522 lung
[7] = tested on: A549/ATCC NSCLC
[8] = tested on: 786-0 renal
[9] = tested on: COLO 205 colon
[10] = tested on: DU-145 prostate

Measured: growth

O=C(Nc1nc2ccc(F)cc2s1)c1cc(-c2ccc(F)cc2)n2nc(-c3ccccc3)cc2n1
inactive: [1] 79.7% | [2] 105% | [3] 111% | [4] 64.1% | [5] 59.5% | [6] 98.9% | [7] 92.1% | [8] 101% | [9] 96.4% | [10] 87%

COc1ccc2c(c1)C(=O)c1c-2c(OCCN(C)C)nc2cc(OC)c(OC)cc12
inactive: [1] 53.1% | [2] 58% | [3] 57.2% | [4] 36.1% | [5] 36.6% | [6] 42.1% | [7] 47.8% | [8] 79.1% | [9] 66.5% | [10] 52%

COc1ccc2c(c1)C(=O)c1c-2c(OCCN(C)C)nc2ccccc12
active: [3] -5.17% | [5] 2.29%
inactive: [1] 41.5% | [2] 45.5% | [4] 30.8% | [6] 21.2% | [7] 14% | [8] 33.7% | [9] 23.4% | [10] 27%

c1ccc2c(-c3nc(N4CCOCC4)c4c5c(sc4n3)CCCCCC5)cccc2c1
inactive: [1] 107% | [2] 93.8% | [3] 110% | [4] 101% | [5] 104% | [6] 91.2% | [7] 97.7% | [8] 103% | [9] 114% | [10] 119%

CCN(CC)Cc1cc(Nc2ccnc3cc(Cl)ccc23)ccc1OC
inactive: [1] 87.8% | [2] 105% | [3] 99% | [4] 88% | [5] 90.1% | [6] 69.3% | [7] 89.6% | [8] 97.4% | [9] 62.4% | [10] 107%

COc1ccc(/C=C/C(=O)Nc2ccc(-c3nc4ccc(OC)cc4s3)cc2)cc1
inactive: [1] 94.7% | [2] 99.9% | [3] 112% | [4] 101% | [5] 106% | [6] 91.2% | [7] 103% | [8] 103% | [9] 121% | [10] 117%

CCCCCCc1cc(N=Nc2ccc(S(=O)(=O)Nc3cc(C)nc(C)n3)cc2)c(O)cc1O
inactive: [1] 102% | [2] 98% | [3] 93.5% | [4] 107% | [5] 110% | [6] 90.1% | [7] 106% | [8] 102% | [9] 103% | [10] 114%

COc1ccc(-c2cc(/C=C3\C(=O)Nc4ccc(Cl)cc43)[nH]n2)cc1OC
inactive: [1] 101% | [2] 85.5% | [3] 70.6% | [4] 97.7% | [5] 79.9% | [6] 89% | [7] 89.5% | [8] 102% | [9] 89.7% | [10] 76.4%

Cc1cc2ccccc2nc1-c1ccccc1F
inactive: [1] 109% | [2] 98.9% | [3] 128% | [4] 94.6% | [5] 107% | [6] 122% | [7] 92.4% | [8] 95.1% | [9] 110% | [10] 116%

CC(=O)[C@H]1CC[C@H]2[C@@H]3CCC4=CC(=O)C=C[C@]4(C)[C@H]3CC[C@]12C
inactive: [1] 90% | [2] 88.4% | [3] 97% | [4] 100% | [5] 96.1% | [6] 81.4% | [7] 94.4% | [8] 99.8% | [9] 119% | [10] 108%

Cc1cc(C)c(CCc2cc(C)c(C)cc2C)cc1C
inactive: [1] 98% | [2] 92.3% | [3] 112% | [4] 117% | [5] 110% | [6] 95.5% | [7] 99.9% | [8] 108% | [9] 118% | [10] 107%

O=C(NN1C(=O)CSC1c1ccc(Cl)cc1)c1cccnc1 (stereo not given)
inactive: [1] 86.8% | [2] 249% | [3] 98.9% | [4] 93.7% | [5] 103% | [6] 87.1% | [7] 113% | [8] 92% | [9] 110% | [10] 52.2%

N=C1c2nc3n(c2C(=O)c2nc4n(c21)CCCC4)CCCC3
inactive: [2] 57.1% | [3] 27.7% | [4] 52.3% | [6] 10.5% | [8] 89%
active: [1] -70.4% | [5] 4.62% | [7] -30.6% | [9] -88.6% | [10] -93.9%

N#CCCN1C/C(=C/c2ccccc2)C(=O)/C(=C/c2ccccc2)C1
inactive: [1] 78.9% | [2] 69.8% | [3] 86% | [4] 59.5% | [5] 71% | [7] 76.6% | [8] 34.1% | [9] 59.4% | [10] 35.2%
active: [6] -51.6%

O=C(Nc1nc(-c2ccccc2Cl)cs1)c1cc(-c2ccc(Cl)cc2)nc2ccc(Cl)cc12
inactive: [1] 28.8% | [2] 72.7% | [3] 90.8% | [4] 28.5% | [5] 96.3% | [6] 57.8% | [7] 92.7% | [8] 23.5% | [9] 94.3% | [10] 32%

COc1cc(Nc2ccnc(NCCCNc3ccnc4cc(Cl)ccc34)n2)cc(OC)c1
inactive: [1] 55.8% | [2] 87.6% | [3] 15.2% | [4] 27.4% | [7] 11.9% | [10] 34.3%
active: [5] -4.19% | [6] -44.8% | [8] -90.9% | [9] -92.2%

O=C(Nc1ccc(Cl)c([N+](=O)[O-])c1)Nc1nc2ccccc2s1
inactive: [1] 64.5% | [2] 86.4% | [3] 101% | [4] 90.1% | [5] 82% | [6] 36.1% | [7] 27.2% | [8] 90.3% | [9] 108% | [10] 107%

O=C(O)CC(Cl)C(Cl)CC(=O)O (stereo not given)
inactive: [1] 102% | [2] 119% | [3] 93.1% | [4] 110% | [5] 101% | [6] 86.3% | [7] 94.6% | [8] 101% | [9] 112% | [10] 106%

CC(=O)O[C@]1(C)CC[C@H]2[C@H](CNCCc3ccc(Cl)cc3)C(=O)O[C@@H]2C2=C(C)C(=O)C[C@H]21
active: [6] -33.4%
inactive: [1] 102% | [2] 94.9% | [3] 91.9% | [4] 94% | [5] 106% | [7] 85.6% | [8] 96.6% | [9] 97% | [10] 89.4%

O=[N+]([O-])c1cccc(N=Cc2ccc3c(c2)OCO3)c1
inactive: [1] 104% | [2] 104% | [3] 112% | [4] 109% | [5] 120% | [6] 89.8% | [7] 101% | [8] 106% | [9] 120% | [10] 119%

CCN1CCCC1CNC(=O)c1ncc(-c2ccc(C(F)(F)F)cc2)c(NC2CCCCCC2)n1 (stereo not given)
inactive: [1] 92.5% | [2] 86% | [3] 84.7% | [4] 97% | [5] 80.4% | [6] 69.1% | [7] 77.2% | [8] 84.5% | [9] 42.7% | [10] 83.2%

COc1ccc2c(c1)/C(=C\c1c[nH]c3ccc(OC)cc13)C(=O)N2
inactive: [1] 49.4% | [2] 72.7% | [3] 54.7% | [4] 51% | [5] 53.2% | [6] 50.3% | [7] 30.8% | [8] 70.9% | [9] 36.7% | [10] 63.1%

N#Cc1ncc(-c2ccc(C(F)(F)F)cc2)c(NCc2cc(C(F)(F)F)cc(C(F)(F)F)c2)n1
active: [5] 2.11% | [9] -24.1%
inactive: [1] 10.6% | [2] 43.8% | [3] 70.2% | [4] 39.2% | [6] 12.2% | [7] 29.2% | [8] 40.3% | [10] 28.2%

C[N+](C)(C)c1ncnc2nc[nH]c12
inactive: [1] 93.8% | [2] 99.1% | [3] 67% | [4] 98% | [5] 104% | [6] 97.1% | [7] 108% | [8] 89.8% | [9] 104% | [10] 116%

COc1cc(CNCCCCCCN2C(=O)c3cccc4cccc(c34)C2=O)ccc1O
inactive: [1] 84% | [2] 96.4% | [3] 67.3% | [4] 70.3% | [5] 78.1% | [6] 60.9% | [7] 64.3% | [8] 58.3% | [9] 45.8% | [10] 80.9%

CCOC(=O)C1CCc2c(ccc3ccccc23)N1CCC#N (stereo not given)
inactive: [1] 89.7% | [2] 98.7% | [3] 85.7% | [4] 101% | [5] 109% | [6] 93.3% | [7] 104% | [8] 100% | [9] 119% | [10] 111%

CC(=O)c1nc2ccccc2n1CCNC(N)=O
inactive: [1] 82.1% | [2] 100% | [3] 95% | [4] 70.3% | [5] 55.2% | [6] 61.8% | [7] 62.3% | [8] 95.1% | [9] 69.7% | [10] 93.2%
